The entries come from a sample that favours hits as a whole.
ST2 IL33 inh: IL1RL1 inhibition; AID 1259354; 78,000 compounds, 2.3% hits; AlphaLISA ST2-Fc/biotin-IL-33 interaction, 1 h; Q01638; inhibition, % for hits at 17 µM; in the data active = inhibition above about 30%
Target sequence (Q01638 whole entry, looked up): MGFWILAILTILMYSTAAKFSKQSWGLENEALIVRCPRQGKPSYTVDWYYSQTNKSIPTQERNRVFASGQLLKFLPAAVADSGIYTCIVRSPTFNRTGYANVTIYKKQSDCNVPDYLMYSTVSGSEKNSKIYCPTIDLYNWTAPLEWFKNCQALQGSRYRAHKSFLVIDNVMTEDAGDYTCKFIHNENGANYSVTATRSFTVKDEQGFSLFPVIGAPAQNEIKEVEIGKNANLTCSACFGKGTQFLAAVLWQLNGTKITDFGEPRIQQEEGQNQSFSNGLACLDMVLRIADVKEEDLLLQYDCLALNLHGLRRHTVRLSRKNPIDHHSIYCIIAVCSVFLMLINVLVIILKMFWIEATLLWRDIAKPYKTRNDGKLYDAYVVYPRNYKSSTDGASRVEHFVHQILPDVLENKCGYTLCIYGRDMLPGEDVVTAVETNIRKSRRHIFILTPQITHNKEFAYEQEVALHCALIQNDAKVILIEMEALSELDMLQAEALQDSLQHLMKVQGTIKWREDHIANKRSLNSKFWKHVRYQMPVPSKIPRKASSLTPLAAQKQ
A number is an active result; - = inactive; ! = a repeat was not active.

SMILES	ST2 IL33 inh
CCOc1ccccc1OCCOc1ccccc1C=O	-
O=C(Nc1c[nH]c(=O)[nH]c1=O)c1ccc(N2C(=O)C3C4C=CC(C4)C3C2=O)cc1 (stereo not drawn)	-
O=C(Nc1nc(-c2cccs2)cs1)c1cc2ccccc2oc1=O	-
CC1(C(=O)Nc2ccc3c(c2)OC2(CCCCC2)O3)CC1(Cl)Cl (stereo not drawn)	-
COC(=O)c1c(C)n(CCc2ccccc2)c2c1cc(O)c1ccccc12	-
O=C(c1ccccc1Br)N1N=C(c2ccc(Br)cc2)CC1c1ccco1 (stereo not drawn)	-
COc1cc(/C=C/c2cc(O)cc(O)c2)ccc1O	-
CC(C)c1cc(NC2CC(=O)N(CC(C)(C)C)C2)nc(C(F)(F)F)n1 (stereo not drawn)	31%
CN(C)c1ccc(NC(=O)Nc2ccc3nc(-c4ccccn4)c(-c4ccccn4)nc3c2)cc1	-
O=C(Nc1cccc(-n2cccn2)c1)C1CCCN(Cc2cc3ccccc3o2)C1 (stereo not drawn)	-
Nc1c(Br)cc(O)c2c1C(=O)c1ccccc1C2=O	68%
Cc1ccc(/C=C2\C(=O)NN(c3ccc(Cl)c(Cl)c3)C2=O)s1	-
CCCOc1ccc2oc(=O)c3c(c2c1)CCCN3C(=O)CN1CCN(c2ncccn2)CC1	-
CCOc1ccc(C(=O)Nc2c(C)cc(Br)cc2C)cc1[N+](=O)[O-]	-
CCOc1ccc(C(=O)Nc2ccc(Nc3nc(C)cc(Nc4ccc(OC)cc4)n3)cc2)cc1	30.0%
COc1ccc(/C=C(\C#N)c2nc3ccc(C)cc3[nH]2)cc1O	46%
COc1ccc(Oc2ccc(N)cc2)cc1	39.0%
Nc1ccc(-c2ccc3ccccc3n2)cc1	-
COc1ccc(C(=O)Nc2cccc(OCc3cc(=O)n4ccc(C)cc4n3)c2)cc1OC	-
FC(F)(F)c1cc(-c2cccs2)nc(N2CCCCC2)n1	-
CC1=NN(c2ccccc2)C(=O)/C1=C/c1ccccc1OCc1ccc(C(=O)O)cc1	-
O=C(O)C#CCN1C(=O)c2ccccc2C1=O	-
O=C1CN(c2nccc(CCC(F)(F)F)n2)CCN1	-
CC1=C(C(=O)Nc2ccc(C)cc2C)C(c2c(F)cccc2Cl)n2ncnc2N1 (stereo not drawn)	-
CC1(c2ccc(Cl)cc2)CC(C)(C)N(C(=O)CSC#N)c2ccccc21 (stereo not drawn)	-
SMILES	ST2 IL33 inh
Cc1ccc(NC(=O)C2CCCCC2)cc1OCc1cc(=O)n2cccc(C)c2n1	-
Cc1cc(C)c(S(=O)(=O)N2CCN(c3nc(C)cc(N4CCCC4)n3)CC2)c(C)c1	-
COc1ccccc1S(=O)(=O)CC(SC#N)c1ccccc1 (stereo not drawn)	-
Oc1oc(-c2ccc(Br)cc2)nc1C=Nc1ccc(Br)cc1	-
COc1cccc(CN2CCCC(O)(CN3CCn4cccc4C3)C2=O)c1OC (stereo not drawn)	-
CCCc1nnc([C@H]2CCN(Cc3ccc(CO)o3)C2)o1	-
Cc1[nH]c2ccccc2c1C(=O)CCC(=O)O	-
O=C(Nc1ccccc1)c1ccc(Cl)c(S(=O)(=O)N2CCc3ccccc32)c1	-
CCOC(=O)CN(Cc1ccc(F)cc1)S(=O)(=O)c1ccc(F)c(C)c1	-
Cc1ccc2nc(N=C(N)NC(=O)Cc3ccc(Cl)cc3)nc(C)c2c1	30%
O=C1NC(=Nc2ccccc2)S/C1=C/c1ccc(O)c(O)c1	35%
CC1CCCCC1NC(=O)c1cc(=O)[nH]c2ccc(S(=O)(=O)N3CCCC3)cc12 (stereo not drawn)	-
Cc1cc(C=Nc2ccc(-c3nc4ccccc4o3)c(O)c2)c(O)c([N+](=O)[O-])c1	30%
CC1=NN(c2ccccc2)C(=O)C1C(=O)c1ccc(F)cc1 (stereo not drawn)	37.0%
O=C(NCc1ccc(Cl)c(Cl)c1)c1ccccc1Br	-
COC[C@H]1CCCN1Cc1cccc(C(=O)Nc2ncc(C)s2)c1	-
CCN1CCN(C(=O)c2ccc(Cl)c(Cl)c2)CC1	-
CCOc1ccc2nc(N3CCN(c4ccccc4)CC3)sc2c1	-
Cc1c(N=Cc2cc([N+](=O)[O-])ccc2N2CCCC2)c(=O)n(-c2ccccc2)n1C	36%
CCOc1ccc2nc(NC(=O)C3CCCCC3)sc2c1	-
COc1ccc(CC(=O)Nc2ccc(Nc3nc(C)cc(Nc4ccc(OC)cc4)n3)cc2)cc1	33%
CC(C)C1(O)C=C2C(=O)CC3C(C)(C(=O)O)CCCC3(C)C2CC1 (stereo not drawn)	30%
O=C(O)c1cc(-c2ccccc2F)nc2ccc3ccccc3c12	-
CC1=CC(=NOC(=O)c2ccc(I)cc2)C=C(C)C1=O	-
CCC(=O)Nc1c(C(=O)Nc2ccccc2F)oc2ccccc12	-
SMILES	ST2 IL33 inh
O=C(O)C1CC=CCC1C(=O)Nc1ccccc1 (stereo not drawn)	-
O=c1[nH]c(=O)c2nc3c(ccc4nsnc43)nc2[nH]1	-
COC(=O)Cc1[nH]nc2c1C(C(C)C)C(C#N)=C(N)O2 (stereo not drawn)	-
COc1ccc(NC(=O)Cc2ccc(Br)cc2)cc1	-
COC(=O)[C@H]1C[C@@H](O)CCN1C(=O)Cc1ccc(OC)c(C)c1	-
O=C(c1ccc(F)cc1)N1C[C@@H]2C[C@H](C1)c1ccc(-c3ccccc3CN3CCOCC3)c(=O)n1C2	-
CCOC(=O)c1c(NC(=O)C(C)Oc2ccccc2Br)sc(C(C)=O)c1C (stereo not drawn)	-
O=[N+]([O-])c1ccc(C2CNC(c3ccc4c(c3)OCO4)O2)cc1 (stereo not drawn)	-
O[C@@H]1CN(Cc2cccn2-c2ccccn2)CC[C@H]1c1ccc2c(c1)OCO2	-
Cn1c(=O)c2c(nc(SCC(=O)Nc3ccc4c(c3)OCO4)n2Cc2ccccc2)n(C)c1=O	-
Clc1ccccc1Nc1cccc2nccnc12	39.0%
O=C(Nc1nc(-c2cc3ccccc3oc2=O)cs1)c1c(F)cccc1F	-
Cc1cc2c(cc1[N+](=O)[O-])C(=O)c1cc3ccccc3nc1-2	36.0%
CC1=CC[C@@H]2CN(C(=O)Cc3ccc(N4CCNC4=O)cc3)C[C@@H]2C1	-
CN1CCN(C(=O)CCn2c(=O)oc3ccccc32)CC1	-
CN(C(=O)Cc1c(C(=O)O)[nH]c2ccccc12)c1ccccc1	-
Cc1cc(/C=C(\C#N)C(=O)Nc2ccccc2)c(C)n1-c1ccc(F)cc1	-
CCCCc1ncc(CN2CCc3[nH]cnc3C2c2cccc(O)c2)[nH]1 (stereo not drawn)	37.0%
CCCCOC(=O)C1=C(C)Nc2nnnn2C1c1ccccc1F (stereo not drawn)	-
Cc1ccc(C2=N/C(=C\c3cccc(F)c3)C(=O)O2)cc1[N+](=O)[O-]	-
CC1(c2ccccc2)CC(C)(C)N2C(=O)C(=O)c3cccc1c32 (stereo not drawn)	33%
COc1cc(OC)c(C2C(C#N)=C(N)Oc3n[nH]c(C)c32)c(OC)c1 (stereo not drawn)	-
COc1cccc(-n2cc(CN(C)Cc3cc(C(C)(C)C)n[nH]3)cn2)c1	-
CC1=C(C#N)C(=O)NC(=O)/C1=C\c1ccc(-c2cccc([N+](=O)[O-])c2)o1	30.0%
CCCOc1ccc(NC(=O)c2ccc(OC)cc2)cc1	-
C=CCn1c(SCCC(=O)Nc2ccc(F)cc2)nc2sc3c(c2c1=O)CCC3	-
O=C(Nc1ccc(Cl)cc1F)c1cccnc1	-

Source: PubChem BioAssay
